# Laboratory results as given in the supplement of paper PMC8540655.
# Unmarked numbers belong to inactive results.
# Test system: Aedes aegypti larvae
# Experiment: larval motility relative to same well at 0 h (fraction); higher = more motile (less active compound), active = 0.4 or less
# Conditions: 10 µM; 2 h
# Procedure: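 MMV Pandemic Response Box compounds were tested at 10 µM (1% v/v DMSO) on Aedes aegypti larvae (18-24 h after hatching, about 10 per well, 96-well plates). Motility was quantified with INVAPP (200-frame movies) at 0, 2 and 24 h. Each well's motility was divided by its own 0 h score, and the median of 3 independent screens is reported.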
row,SMILES,larval motility
1,Nc1c(C(=O)NCc2ccco2)c2nc3ccccc3nc2n1CCN1CCCCC1,0.782
2,COC(=O)Nc1nc2ccccc2[nH]1,0.867
3,COc1ccccc1CN[C@H]1C2CCN(CC2)[C@H]1C(c1ccccc1)c1ccccc1,0.829
4,O=C(NC12CC3CC(CC(C3)C1)C2)c1cc2ccccc2[nH]1,0.685
5,CC(C)Oc1cccc(NC(=O)c2ccccc2C(F)(F)F)c1,0.405
6,NC1(C(=O)O)CCP(=O)(O)CC1 (centres undefined),0.238 (active)
7,CCN1CCN(Cc2nc3ccc([N+](=O)[O-])cc3c(=O)n2-c2ccccc2F)CC1,0.54
8,COc1cc(C(C)(C)CCCC(C)C)cc(OC)c1OC,1.11
9,CN1C(=O)C(c2ccccc2)C(=O)N(c2ccccc2)c2cc(C(F)(F)F)ccc21 (centres undefined),0.796
10,C[C@@]1(O)[C@H](O)[C@@H](CO)O[C@H]1n1ccc2c(N)ncnc21,0.65
11,CCCCc1ccc(C(=O)O)nc1,0.853
12,C[N+]1(C)CCCC(OC(=O)C(O)(c2ccccc2)c2ccccc2)C1 (centres undefined),0.776

# Same assay, conditions: 10 µM; 24 h
row,SMILES,larval motility
1,Nc1c(C(=O)NCc2ccco2)c2nc3ccccc3nc2n1CCN1CCCCC1,0.543
2,COC(=O)Nc1nc2ccccc2[nH]1,0.986
3,COc1ccccc1CN[C@H]1C2CCN(CC2)[C@H]1C(c1ccccc1)c1ccccc1,0.616
4,O=C(NC12CC3CC(CC(C3)C1)C2)c1cc2ccccc2[nH]1,1.27
5,CC(C)Oc1cccc(NC(=O)c2ccccc2C(F)(F)F)c1,0.543
6,NC1(C(=O)O)CCP(=O)(O)CC1 (centres undefined),1.44
7,CCN1CCN(Cc2nc3ccc([N+](=O)[O-])cc3c(=O)n2-c2ccccc2F)CC1,2.49
8,COc1cc(C(C)(C)CCCC(C)C)cc(OC)c1OC,1.04
9,CN1C(=O)C(c2ccccc2)C(=O)N(c2ccccc2)c2cc(C(F)(F)F)ccc21 (centres undefined),0.84
10,C[C@@]1(O)[C@H](O)[C@@H](CO)O[C@H]1n1ccc2c(N)ncnc21,0.788
11,CCCCc1ccc(C(=O)O)nc1,0.63
12,C[N+]1(C)CCCC(OC(=O)C(O)(c2ccccc2)c2ccccc2)C1 (centres undefined),0.656
